Screening data as filed in PubChem.
Shown are actives, neighbours in structure and some others; about 10% of the full set was active somewhere.
HEK293 tox: cytotoxic compounds in HEK 293 cells. HEK 293 viability, ATP luminescence (CellTiter-Glo), 48-72 h. Potency, µM (series often up to 115 µM), inactives show at the top dose activity change, negative = cytotoxicity, usual class: inhibitors. hit rate 6.6% among 94,000; also: % is scaled to controls: 0 for no effect and ±100 for the full control effect; nearly all actives have a fitted effect of over 60% in size
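Luminescence from cellular ATP, measured with CellTiter-Glo, indicates HEK 293 viability. Cells plated at 250 cells/well are treated with compound for 48 or 72 hr at 37 degree Celsius before reagent addition.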
FLuc inh-1: inhibitors of firefly (Photinus pyralis) luciferase; hit rate 2.5% among 76,000; P08659; AID 1347043; Potency, µM (series often up to 115 µM), most hits filed as inhibitors; purified P. pyralis luciferase, luminescence, biochemical; also: % is scaled to controls: 0 for no effect and ±100 for the full control effect; nearly all actives have a fitted effect of over 65% in size
Target sequence (P08659 whole entry, looked up): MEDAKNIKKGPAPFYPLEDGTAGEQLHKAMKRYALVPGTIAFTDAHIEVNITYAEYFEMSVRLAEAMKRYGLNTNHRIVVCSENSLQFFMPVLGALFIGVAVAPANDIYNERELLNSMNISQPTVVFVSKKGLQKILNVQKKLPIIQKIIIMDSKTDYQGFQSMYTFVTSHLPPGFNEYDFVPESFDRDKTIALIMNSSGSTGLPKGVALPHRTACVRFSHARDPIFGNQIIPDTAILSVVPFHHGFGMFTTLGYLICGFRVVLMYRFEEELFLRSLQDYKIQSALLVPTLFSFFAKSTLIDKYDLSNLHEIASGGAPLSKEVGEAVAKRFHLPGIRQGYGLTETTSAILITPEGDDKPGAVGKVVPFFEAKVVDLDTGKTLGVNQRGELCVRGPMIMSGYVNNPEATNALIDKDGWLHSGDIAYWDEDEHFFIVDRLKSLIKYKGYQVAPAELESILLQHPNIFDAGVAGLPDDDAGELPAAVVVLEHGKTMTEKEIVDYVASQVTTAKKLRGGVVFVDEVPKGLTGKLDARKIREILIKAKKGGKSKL
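Cell-free enzyme assay, 10nM P. pyralis luciferase, luciferin and ATP each at 10uM. Inhibition profiled over a 6-point titration, read as luminescence.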
hNpr1 antagonist: antagonists of human natriuretic peptide receptor Npr1; HEK293 hNpr1 GloSensor cGMP, ANP-stimulated luminescence; Potency, µM (highest dose often 46.3 µM), for inactives: at the highest dose activity change, negative = inhibition, most hits filed as inhibitors; hit rate 1.6% among 76,000; AID 1347048; calls by dose curve; also: % is scaled to controls: 0 for no effect and ±100 for the full control effect; nearly all actives have a fitted effect of over 60% in size
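Compound pre-incubated 30 min at room temperature on GloSensor-loaded HEK293 cells stably carrying hNpr1 and the pGS-40F cGMP biosensor. Stimulation uses hNppA at 0.1 nM final; luminescence is taken at baseline and 20 min post-agonist.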
3T3 cytotox: kills NIH 3T3 cells | NIH 3T3 viability, CellTiter-Glo ATP luminescence, 48-72 h | Potency, µM (titrated, usually from 96.7 µM), for the others: at the top dose activity change, negative = cytotoxicity, usual class: inhibitors | hit rate 4.3% among 94,000; also: % is scaled to controls: 0 for no effect and ±100 for the full control effect; nearly all actives have a fitted effect of over 55% in size
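Cytotoxicity was measured by CellTiter-Glo ATP luminescence after 48 or 72 h compound exposure at 37 °C. Mouse NIH 3T3 fibroblasts were seeded at 400 cells/well and dosed by 23 nL pin transfer.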
GPT2 inh: GPT2 alanine aminotransferase inhibition | Recombinant GPT2, coupled pyruvate oxidase/HRP Amplex Red fluorescence | Potency, µM (highest dose often 57.7 µM), inactives show at the top dose activity change, negative = inhibition, hits mostly inhibitors | hit rate 0.25% among 100,000; also: % is scaled to controls: 0 for no effect and ±100 for the full control effect; nearly all actives have a fitted effect of over 60% in size
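Fluorescence of coupled pyruvate oxidase/HRP/Amplex Red system (50uM Amplex, 30 min, dark) reports pyruvate formed by GPT2. Enzyme reaction: 10ng/uL GPT2, 2mM L-alanine, 250uM a-KG, 30 min room temperature, pH 7.5; 50uM AOA control.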
FLuc SDR -ATP: stabilizes firefly luciferase without ATP | shares compounds with FLuc inh-1 | Purified FLuc-C-HiBiT, Nano-Glo HiBiT luminescence, no ATP | Potency, µM (titrated, usually from 32.7 µM), inactives show at the highest dose activation (signal gain), most hits filed as activators | hit rate 7.8% among 1,300; also: nearly all actives have a fitted effect of over 55% in size
FLuc SDR ATP: stabilizes firefly luciferase with ATP present. hit rate 8.7% among 1,300. purified FLuc-C-HiBiT + ATP, HiBiT complementation luminescence. AID 1963319. shares compounds with FLuc inh-1. Potency, µM (series often up to 32.7 µM), without a hit: top-dose activation (gain of signal), usual class: activators;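 also: signal reports ligand binding via conformational change of the enzyme rather than luciferase catalysis; % of control where 0% means no effect; nearly all actives have a fitted effect of over 55% in size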
FLuc inh-2: firefly luciferase enzyme inhibition. shares compounds with FLuc inh-1. purified FLuc-C-HiBiT enzyme, luciferin luminescence. Potency, µM (series often up to 32.7 µM), inactives show top-dose activity change, negative = inhibition, most hits filed as inhibitors. hit rate 42% among 1,300; also: % is scaled to controls: 0 for no effect and ±100 for the full control effect; nearly all actives have a fitted effect of over 70% in size
Starred values were filed as active, the others as inactive; i = inactive; ? = inconclusive; . = no result shown; [ ] = remark or other dose. Unless noted, calls follow the shape of the dose curve; as a rule, active = well fitted curve in the direction sought with a large enough effect; inconclusive = small, poorly fitted or top-dose-only effect, or another doubt; inactive = no such curve, though single readings can be large; an effect the other way counts as inactive or inconclusive. Potency is read from the fitted curve at half-maximal effect.

SMILES	HEK293 tox	FLuc inh-1	hNpr1 antagonist	3T3 cytotox	GPT2 inh	FLuc SDR -ATP	FLuc SDR ATP	FLuc inh-2
COc1ccccc1Nc1ccnc(N2CCCC(C(=O)NCCc3ccc(Cl)cc3)C2)n1 (centres undefined)	?	.	.	?	-7%	.	.	.
Oc1ccc(-c2nc3ccccn3c2Nc2ccc3c(c2)OCCO3)cc1	.	.	.	.	.	21%	17%	?
COc1ccc(C(=O)NCCn2ccn3nc(-c4ccc(C)cc4C)cc3c2=O)c(C)c1	?	3.5µM*	?	?	i	24%	15%	5µM*
CN1CCc2c(n(Cc3ccc(C(=O)NO)cc3)c3ccccc23)C1	.	.	.	.	-2%	.	.	.
Fc1ccccc1Nc1nc(-c2ccccc2)no1	?	0.4µM*	4.5µM*	?	?	?	?	0.7µM*
O=C([C@H]1C[C@H](Oc2ccccc2)CN1C(=O)CCCc1ccccc1)N1CCOCC1	-5%	?	5%	-28%	?	.	.	.
O=C(C[C@@H]1O[C@H](CNC(=O)c2ccco2)[C@@H](O)[C@H]1O)NCc1ccc(F)cc1	?	i	0%[70.6 µM]	-15%[174 µM]	-19%[88.5 µM]	.	.	.
CC(C)Oc1cccc(-c2cccc(COc3cnc4c(ccn4CC(=O)O)c3)c2)c1	?	11µM*	4%[70.6 µM]	-23%[138 µM]	-15%[88.5 µM]	7%[49.3 µM]	5%[49.3 µM]	18µM*
COc1cc(CN2CCN(c3ncnc(C)c3C)CC2CCO)cc(OC)c1 (centres undefined)	?	i	1%	-38%	0%[11.5 µM]	.	.	.
COc1ccc(-c2cc(N3CCC(NC(=O)c4ccccc4)CC3)n[nH]2)cc1	?	i	-17%	?	-10%	.	.	.
Cc1[nH]cnc1CN1CCNc2cc(Nc3ccccc3)ncc2C1	?	6.3µM*	-5%[70.6 µM]	?	2%[88.5 µM]	27%[49.3 µM]	16%[49.3 µM]	?
O=C(NC1CC1)[C@@H]1C[C@H](Oc2cccnc2)CN1C(=O)CCC1CCCC1	i	i	-1%	i	-3%	.	.	.
Brc1ccc(-c2cn3cc(Cc4ccccc4)sc3n2)cc1	.	.	.	.	.	22%	15%	?
CN(C)C(=O)c1ccc(-c2cccc(-c3ccn(CC4CC4)n3)c2)o1	?	7.1µM*	?	?	?	24%	?	7.9µM*
Cc1cccc(-c2nnc(SCCC(=O)O)o2)c1	.	.	.	.	.	17%	?	5µM*
COc1cccc(-c2ncc3c(n2)OCCN(Cc2ccc(F)cc2F)C3=O)c1	?	13µM*	?	?	-3%[88.5 µM]	13%[49.3 µM]	10%[49.3 µM]	?
COc1cccc(NC(=O)N2CCCC3(C2)Nc2cccnc2NC3=NC2CCCC2)c1 (centres undefined)	?	i	1%	?	-10%	.	.	.
CC(=O)Nc1ccc(NC(=O)c2cc3n(n2)CC(c2ccc(Cl)cc2)OC3)cc1 (centres undefined)	?	i	-17%	-26%	i	.	.	.
O=C(Nc1c(C(=O)Nc2ccc(F)cc2)oc2ccccc12)c1cc2ccccc2o1	.	.	.	.	.	22%	14%	7.9µM*
O=C(Nc1ccccc1)c1nc2c(o1)CCN(Cc1ccc(F)cc1)CC2	?	8.9µM*	18µM*	?	0%[88.5 µM]	20%[49.3 µM]	17%[49.3 µM]	?
COc1cccc(-n2nnc(-c3nc(-c4ccccc4F)no3)c2C)c1	.	.	.	.	.	18%	?	5.6µM*
